Assay results as given in PubChem BioAssay (EPA / NIEHS).
“And” between values parts separate entries of the source, which are not always exact repeats. Identical values can stand only once. Results filed as inconclusive are left out. Some compounds were tested as several samples or in several runs, with calls that do not always agree. The source made the active and inactive calls. Rule for the calls, unless noted: active = hit-call score of the fitted dose curve at least 0.9, where 1 is the maximum; inactive = score below 0.9.

How the values were obtained:
[1] = CCTE_Shafer_MEA_acute_network_burst_percentage: CCTE's Neural Acute Assay for Percentage of Network Bursts, Shafer Lab (AID 2284022);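 note: curves fitted for loss so actives lower network burst percentage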
In short: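 Rat cortical cultures, DIV 13/15; 20 min equilibration, 40 min baseline, compound 0.03-40 uM, 40 min recording, 37 C. Spikes: 300-5000 Hz band-pass, threshold 8x rms noise. Readout: % change in network-burst spike fraction; loss direction vs DMSO.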

[2] = CCTE_Shafer_MEA_acute_cross_correlation_HWHM: CCTE's Neural Acute Assay for Cross Correlation at Half Width at Half Maximum, Shafer Lab (AID 2284026);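 note: percent change per well from pre-dose baseline in spike cross-correlogram half width; hits are a decrease in cross-correlogram half width relative to DMSO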
In short: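 Read-out: half width at half maximum of action-potential cross-correlogram, percent change versus pre-treatment baseline, fitted in loss direction against DMSO. Rat cortical cultures, DIV 13 or 15, dosed 0.03-40 uM, 40-min recordings at 37 C.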

[3] = CCTE_Shafer_MEA_dev_firing_rate_mean: CCTE's Neural Network Formation Assay for Mean Firing Rate, Shafer Lab (AID 2284031);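 for AC50: curve fitted for loss of firing so AC50 reflects decreased mean firing rate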
In short: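 Read-out: spike count/recording length, averaged over active electrodes, then AUC across days 5, 7, 9, 12. Rat cortical cultures on MEA; continuous 12-day exposure, media and treatment renewed DIV 5, 9; DMSO baseline.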

[4] = CCTE_Shafer_MEA_dev_per_burst_spike_percent: CCTE's Neural Network Formation Assay for Percent of Spikes in a Burst, Shafer Lab (AID 2284032);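 for AC50: fitted as a decrease in burst spike percentage below DMSO baseline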
In short: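 Value is trapezoidal AUC over recordings on days 5, 7, 9 and 12 of the well-mean fraction of spikes falling in single-electrode bursts; rat cortical cultures exposed continuously from plating, treatment renewed DIV 5 and 9, fitted downward against DMSO.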

[5] = CCTE_Deisenroth_AIME_384WELL_CTox_Active: Cytotoxicity Assessment (CTOX) in CCTE's 384-well Estrogen Receptor Transactivation Assay with AIME metabolic competence (metabolism positive), Deisenroth Lab (AID 2284037; active = hit-call score of the fitted dose curve at least 0.9, where 1 is the maximum;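 note: chemicals first conditioned 2 h by alginate-bound induced rat liver S9 before cells; activity means signal loss indicating cell death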)
In short: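 Chemicals pre-incubated 2 hours with alginate-immobilised phenobarbital/beta-naphthoflavone-induced male Sprague Dawley rat liver S9, then conditioned medium applied 24 hour to VM7Luc4E2 cells. Viability by fluorogenic protease substrate; 10-point series 0.002 - 200 uM.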

[6] = CCTE_Deisenroth_AIME_384WELL_CTox_Inactive: Cytotoxicity Assessment (CTOX) in CCTE's 384-well Estrogen Receptor Transactivation Assay without AIME metabolic competence (metabolism negative), Deisenroth Lab (AID 2284039; active = hit-call score of the fitted dose curve at least 0.9, where 1 is the maximum;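 note: cell viability via live-cell protease substrate cleaved to fluorescent probe; cells exposed 24 h to medium preincubated 2 h with alginate-water beads without S9; loss of fluorescence signal means loss of viability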)
In short: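 Fluorescent protease-substrate viability readout after 24 h exposure of VM7Luc4E2 cells to conditioned medium. Chemicals (0.002–200 uM) first sat 2 h over alginate-water beads, no S9. Data fitted bidirectionally, loss of signal meaning viability loss.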

[7] = CCTE_Shafer_MEA_dev_bursting_electrodes_number: CCTE's Neural Network Formation Assay for Number of Bursting Electrodes, Shafer Lab (AID 2284043; active = hit-call score of the fitted dose curve at least 0.9, where 1 is the maximum;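 for AC50: potency is for loss of bursting electrodes relative to DMSO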)
In short: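 Rat cortical primary neurons, 48-well MEA, 16 electrodes/well; dosing DIV 0–12, re-dosed with full media change DIV 5, 9. Recordings DIV 5/7/9/12, AxIS adaptive spike detector; bursting electrode = ≥1 burst/2 min. AUC across days; loss of signal vs DMSO.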

[8] = CCTE_Shafer_MEA_dev_per_burst_interspike_interval: CCTE's Neural Network Formation Assay for Burst Interspike Interval, Shafer Lab (AID 2284044);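 for AC50: potency for a decrease of within-burst interspike interval below DMSO level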
In short: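 Readout is the average time between spikes inside single-electrode bursts, taken as a well mean across bursting electrodes. Cortical neurons from rat developed networks on MEA plates under continuous 12-day exposure; recordings on days 5, 7, 9 and 12 were integrated by trapezoidal AUC.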

[9] = CCTE_Shafer_MEA_dev_burst_duration_mean: CCTE's Neural Network Formation Assay for Mean Burst Duration, Shafer Lab (AID 2284045);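 for AC50: curve fitted for loss meaning shorter burst duration than DMSO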
In short: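 Rat cortical cultures, 1.5 x 10^5 cells/well with laminin drop; continuous dosing days 0–12, media plus treatment refreshed DIV 5, 9. AxIS adaptive spike detection; mean single-electrode burst duration, AUC over four recordings, negative direction vs DMSO.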

[10] = CCTE_Shafer_MEA_dev_interburst_interval_mean: CCTE's Neural Network Formation Assay for Mean Interburst Interval, Shafer Lab (AID 2284046);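 note: well-mean interburst interval of bursting electrodes as AUC over four recording days; curve fitted for decrease in interburst interval relative to DMSO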
In short: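 Primary rat cortical neurons on PEI-coated 48-well MEA plates (laminin added with cells at plating) (16 electrodes/well), exposed from plating day 0 with renewal at DIV 5 and 9. Mean inter-burst interval averaged over bursting electrodes, AUC across days 5, 7, 9, 12; DMSO baseline.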

[11] = CCTE_Shafer_MEA_dev_inter_network_spike_interval_mean: CCTE's Neural Network Formation Assay for Mean Inter-network Spike Interval, Shafer Lab (AID 2284047);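 for AC50: potency for a decrease in mean inter-network spike interval below DMSO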
In short: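 Mean time between consecutive network-spike peaks, recorded extracellularly (adaptive spike detection) on DIV 5, 7, 9 and 12, summarized as trapezoidal AUC. Rat cortical cultures on MEAs dosed continuously days 0–12, re-dosed at feeds; loss-of-signal fit relative to DMSO.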

[12] = CCTE_Shafer_MEA_dev_network_spike_number: CCTE's Neural Network Formation Assay for Number of Network Spikes, Shafer Lab (AID 2284048);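 for AC50: fit as a loss of signal meaning fewer network spikes than DMSO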
In short: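 Rat cortical primary cultures on 48-well MEA (16 electrodes/well); continuous exposure DIV 0–12, full medium and treatment exchange DIV 5, 9. Readout: network spike count, AxIS adaptive detection, recordings DIV 5/7/9/12 collapsed to AUC; loss-of-signal fit, DMSO baseline.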

DIO2 (gene 1734) = assay: CCTE_GLTED_hDIO2: CCTE's human Deiodinase 2 (DIO2) Inhibition Assay, Great Lakes Toxicology and Ecology Division (GLTED) Lab (AID 2284050; active = hit-call score of the fitted dose curve at least 0.9, where 1 is the maximum)
In short: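 Readout: absorbance from Sandell-Kolthoff detection of free iodide released by human DIO2 during a 3 h incubation with chemical. Cell-free format, n=3; activity fitted relative to DMSO negative control.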

[13] = CCTE_Shafer_MEA_dev_network_spike_duration_std: CCTE's Neural Network Formation Assay for Standard Deviation of Network Spike Duration, Shafer Lab (AID 2284052);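 note: hits are decreases in network spike duration SD versus DMSO vehicle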
In short: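 Network spike duration variability was collapsed across recordings on days 5, 7, 9 and 12 by trapezoidal area-under-curve and fitted downward against DMSO. Cultures were rat cortical neurons on PEI-coated MEA plates, dosed continuously from plating, refed with compound DIV 5/9.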

[14] = CCTE_Shafer_MEA_dev_per_network_spike_spike_number_mean: CCTE's Neural Network Formation Assay for Mean Number of Spikes in a Network Spike, Shafer Lab (AID 2284053);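 for AC50: fitted as decrease in spikes per network spike relative to DMSO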
In short: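 Mean spike count within each network spike, taken in a 0.05 s window at its peak, was recorded on days 5, 7, 9 and 12 and integrated as trapezoidal area under the curve. Rat cortical cultures on MEA plates received continuous compound from day 0, refreshed at medium changes on DIV 5 and 9.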

[15] = CCTE_Shafer_MEA_dev_per_network_spike_spike_percent: CCTE's Neural Network Formation Assay for Percent of Spikes in a Network Spike, Shafer Lab (AID 2284054)
In short: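 Read-out: percent of spikes falling in a 0.05 s window at network-spike peak, from spontaneous MEA recordings on days 5, 7, 9 and 12; trapezoidal AUC; loss of signal versus DMSO. Rat cortical cultures, compound present throughout.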

DIO3 (gene 1735) = assay: CCTE_GLTED_hDIO3: CCTE's human Deiodinase 3 (DIO3) Inhibition Assay, Great Lakes Toxicology and Ecology Division (GLTED) Lab (AID 2284055; active = hit-call score of the fitted dose curve at least 0.9, where 1 is the maximum;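 for AC50: potency is for inhibition seen as loss of released iodide signal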)
In short: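 hDIO3 (adenovirus-expressed) + test chemical, 3 h incubation; free iodide quantified by Sandell-Kolthoff reaction, absorbance read-out. DMSO negative control, n=3.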

Measured: AC50

C#CCC1=C(C)C(OC(=O)C2C(C=C(C)C)C2(C)C)CC1=O (centres undefined)
inactive: [2] | [3] | [5] | [8] | [9] | [10] | [12] | [13] | [14]
active: [1] 14.6 µM | [4] 9.95 µM | [6] 144 µM | [7] 4.27 µM | [11] 9.95 µM | DIO2 (gene 1734) 42.4 µM | [15] 2.64 µM | DIO3 (gene 1735) 34.5 µM

CC1=NNC(=O)N(/N=C/c2cccnc2)C1
inactive: [1] | [2] | [3] | [4] | [5] | [6] | [7] | [8] | [10] | [11] | [12] | [13] | [14] | [15]
active: [9] 24.8 µM

C[Si](Cn1cncn1)(c1ccc(F)cc1)c1ccc(F)cc1
inactive: [3] | [4] | [8] | [9] | [10] | [11] | [12] | [13] | [14]
active: [1] 20 µM | [2] 34.5 µM | [7] 8.85 µM | [15] 20.1 µM

COc1cc(OC)nc(Sc2cccc(Cl)c2C(=O)O)n1
inactive: [1] | [2]

CCc1cccc(C)c1N(C(=O)CCl)C(C)COC (centres undefined)
active: [1] 21.9 µM | [2] 26.9 µM

COP(=O)(OC)C(O)C(Cl)(Cl)Cl (centres undefined)
active: [2] 15 µM | [4] 50 µM | [7] 36.9 µM and 15 µM | [8] 90.8 µM | [12] 2.98 µM | [14] 50 µM and 15 µM | [15] 50 µM and 15 µM
inactive: [1] | [3] | [4] | [8] | [9] | [10] | [11] | [12] | [13]

CCOP(=S)(OCC)SCCSCC
inactive: [1] | [3] | [4] | [6] | [7] | [8] | [9] | [10] | [11] | [12] | [13] | [14] | [15]
active: [2] 8.93 µM

CCOP(=S)(OCC)Oc1ccc2c(C)c(Cl)c(=O)oc2c1
inactive: [5] | [6] | [8] | [9] | [10] | [11] | [12] | [13]
active: [1] 27.2 µM | [2] 2.38 µM | [3] 29.6 µM | [4] 50 µM | [7] 50 µM | [14] 24.4 µM | [15] 82.2 µM

FC(F)C(F)(F)OCC(Cn1cncn1)c1ccc(Cl)cc1Cl (centres undefined)
inactive: [1]
active: [2] 23.8 µM

C[N+]1(C)CCCCC1
inactive: [1] | [2] | [3] | [4] | [7] | [8] | [9] | [10] | [11] | [12] | [13] | [14] | [15]

CCc1cnc(C2=NC(C)(C(C)C)C(=O)N2)c(C(=O)O)c1 (centres undefined)
inactive: [1] | [2]

CN(C)NC(=O)CCC(=O)O
inactive: [1] | [2]

CCOC(=O)CC(SP(=O)(OC)OC)C(=O)OCC (centres undefined)
inactive: [1] | [2] | [3] | [4] | [8] | [9] | [10] | [11] | [12] | [13] | [14] | [15]

Nc1c(Cl)cc([N+](=O)[O-])cc1Cl
inactive: [2]
active: [1] 26 µM

CC(C)=CC1C(C(=O)OCN2C(=O)C3=C(CCCC3)C2=O)C1(C)C (centres undefined)
active: [2] 28.6 µM | DIO2 (gene 1734) 70 µM
inactive: [1] | [3] | [4] | [7] | [8] | [9] | [10] | [11] | [12] | [13] | [14] | [15] | DIO3 (gene 1735)

CC[C@H](C)[C@H]1O[C@]2(C=C[C@@H]1C)C[C@@H]1C[C@@H](C/C=C(\C)[C@@H](O[C@H]3C[C@H](OC)[C@@H](O[C@H]4C[C@H](OC)[C@@H](NC)[C@H](C)O4)[C@H](C)O3)[C@@H](C)/C=C/C=C3\CO[C@@H]4[C@H](O)C(C)=C[C@@H](C(=O)O1)[C@]34O)O2
active: [1] 43 nM and 1.55 µM | [2] 25.5 nM and 47.5 nM | [3] 6.97 nM and 2.42 nM | [4] 88.8 nM and 3.52 nM | [7] 43.5 nM and 3.01 nM | [8] 44.7 nM and 5.36 nM | [9] 20.1 nM and 1.89 nM | [10] 220 nM and 2.96 nM | [11] 0.16 µM | [12] 47.4 nM and 4.79 nM | DIO2 (gene 1734) 31.3 µM | [13] 5.01 nM and 3.04 nM | [14] 55.1 nM and 5.93 nM | [15] 0.517 µM | DIO3 (gene 1735) 33.6 µM
inactive: [11] | [15]
